Assay results: PubChem BioAssay AID652054 (National Center for Advancing Translational Sciences (NCATS), 2013)
About 9,100 (2.5%) of roughly 360,000 compounds were called active. Roughly 4% stayed inconclusive and do not appear here. For the sample, actives were picked, then their nearest neighbours and some compounds at random. Unmarked numbers belong to inactive results. Rule as the data show it: active = max response below about -50%; inconclusive = no clear call, values can overlap the other calls; inactive = above that.

Each molecule was assayed against D(3) dopamine receptor (Homo sapiens) (UniProt P35462) (assay: qHTS of D3 Dopamine Receptor Antagonist: qHTS). Details: D3R cells, DiscoveRx beta-arrestin luminescence, antagonist mode; hits give low values.
Sequence of D(3) dopamine receptor (Homo sapiens) (P35462 whole entry, looked up): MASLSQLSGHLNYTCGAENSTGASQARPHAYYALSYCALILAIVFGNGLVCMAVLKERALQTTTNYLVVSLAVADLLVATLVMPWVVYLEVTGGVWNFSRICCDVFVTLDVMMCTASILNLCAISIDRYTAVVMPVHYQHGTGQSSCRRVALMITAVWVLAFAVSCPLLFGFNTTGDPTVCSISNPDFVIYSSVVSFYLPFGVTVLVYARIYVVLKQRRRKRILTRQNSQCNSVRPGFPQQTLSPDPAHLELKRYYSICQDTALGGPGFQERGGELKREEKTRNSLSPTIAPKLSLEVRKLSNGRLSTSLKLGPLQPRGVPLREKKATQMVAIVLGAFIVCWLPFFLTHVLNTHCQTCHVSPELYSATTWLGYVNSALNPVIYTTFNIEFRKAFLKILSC
How it was run: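 Cells plated overnight at 1500 cells/well, then exposed to library compounds with dopamine controls for 90 minutes at 37 degrees C. DiscoveRx reagent added for 30–60 minutes at room temperature; luminescence read, quantitative HTS format.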
% is scaled to controls: 0 for no effect and ±100 for the full control effect.

Row | SMILES | max response, negative = inhibition
1 | CC(C)Cc1nc(N2CCOCC2)c(C#N)c2c1CCC2 | 36.7%
2 | Cc1ccc(NC(=O)c2ccc(CSc3ncnc4nc[nH]c34)cc2)c(C)c1 | -9.41%
3 | COc1ccc(C(C(=O)Nc2c(C)cccc2C)N2CCN(c3ccc(C)cc3)CC2)cc1 (stereo unspecified) | 11.5%
4 | C#CCN(C[C@@H]1[C@@H](OC(=O)NC2CC2)[C@@H](OC(=O)NC2CC2)Cn2c(=O)ccc(=O)n21)S(=O)(=O)c1ccc(C)cc1 | 13.1%
5 | COC(=O)c1ccc(CN2CCC(CO)(Cc3ccc(OC)cc3)CC2)cc1 | -62.3% (active)
6 | CCOc1ccc(NC(=O)N2CCN(CC)CC2)cc1 | 6.64%
7 | OC[C@@H]1CN(Cc2ccncc2)C[C@H](n2cnc3c(N4CCN(c5ccccc5)CC4)ncnc32)O1 | 3.87%
8 | Cc1csc(=O)n1CCC(=O)OCC(=O)Nc1ccc(N2CCOCC2)cc1 | -0.664%
9 | CC1=C(C(=O)N(C(C)C)C(C)C)CC(CC(=O)NCCCCc2ccccc2)C(=O)N1CCC1=CCCCC1 (stereo unspecified) | -16.1%
10 | CCNC(=O)C1(C)CCN(C(=O)c2ccccc2)C1 (stereo unspecified) | 0%
11 | Fc1ccccc1OCCCCn1cncn1 | 2.5%
12 | O=C(CN1C(=O)NC2(CCc3ccccc32)C1=O)NC1CCCCC1 (stereo unspecified) | -24.4%
13 | Cc1cc(C)n(-c2nnc(N3CCN(c4ccccc4)CC3)nn2)n1 | -8.33%
14 | CC1=CC(=C(C#N)c2nc3ccccc3s2)C=C(C)N1c1ccc(F)cc1F | -51.3% (active)
15 | Cc1cc(Cl)ccc1-c1nc(NCCN(C)C)nc2ccsc12 | -28.3%
16 | COc1ccccc1NC(=O)CCN1CCN(c2ccc(Cl)cc2)CC1 | -52.9% (active)
17 | CCCCOCCCNC(=O)C[C@@H]1C[C@@]2(C(=O)OCC)CCCC=C2N(CCC2=CCCCC2)C1=O | 2.81%
18 | COc1ccc(NS(=O)(=O)c2cccc3nsnc23)cc1Cl | -6.5%
19 | OCCC1CN(Cc2cccc(OC3CCCC3)c2)CCN1Cc1ccsc1 (stereo unspecified) | -81.9% (active)
20 | COc1ccc(OC)c(C(O)c2ncc(-c3cccc(C(F)(F)F)c3)[nH]2)c1 (stereo unspecified) | -26%
21 | CCc1ccc([C@@H]2CC(=O)[C@@H]3CN(S(=O)(=O)c4ccc(C)cc4)[C@H](c4ccc(Cl)cc4)C[C@@H]3N2S(=O)(=O)c2ccc(C)cc2)cc1 | 0%
22 | CCc1cccc(C)c1NC(=O)COC(=O)Cc1ccsc1 | -57.7% (active)
23 | Cc1nc(Nc2ccc(S(=O)(=O)N3CCCC3)cc2)c2nnn(Cc3ccccc3)c2n1 | -69.4% (active)

Row | SMILES | max response, negative = inhibition
24 | CC(C)(C)S(=O)N1Cc2cc(C(=O)NCCCN3CCOCC3)nc(-c3cccc(-c4cc5ccccc5o4)c3)c2[C@H]1CCO (stereo partly specified) | 9.3%
25 | COc1ccc(S(=O)(=O)N/N=C\c2ccc(OC)c(COc3ccc(C)cc3[N+](=O)[O-])c2)cc1 | -59.9% (active)
26 | CCNC(=S)NNC(=O)C1CCN(Cc2ccccc2)CC1 | -27.2%
27 | CSc1ncnc2c1ncn2CCCNCC(C)c1ccccc1 (stereo unspecified) | 1.7%
28 | CCc1ccc2c(c1)NC(=O)C2(C)Cc1ccc(OC(F)(F)F)cc1 (stereo unspecified) | 16.6%
29 | COc1cccc(S(=O)(=O)NCc2ccc(C(=O)NCc3ccccn3)cc2)c1 | 8.72%
30 | CCOc1ccc(CNC(=O)CCC(=O)N2CCSc3ccccc32)cc1 | 10.8%
31 | CCOC(=O)N1CCN(C(=O)C2CCN(Cc3ccc(OC)cc3OC)CC2)CC1 | 0.368%
32 | CC[C@]1(C(=O)OC)[C@H]2C(=O)N(Cc3ccccc3)C(=O)[C@H]2[C@H]2CN=C(SCc3ccc(Cl)cc3)N21 | -3.9%
33 | O=C(CCCC(=O)N1CCN(c2cccc(Cl)c2)CC1)c1ccccc1 | 11.7%
34 | CCCCCCNS(=O)(=O)c1ccccc1Br | 0%
35 | COc1ccc(NC(=O)C2Cc3c(-c4cccc(NC(C)=O)c4)ccnc3O2)cc1OC (stereo unspecified) | 0%
36 | CC1Cc2[nH][nH]c(=O)c2C(C2CCCC2)O1 (stereo unspecified) | 0%
37 | COc1ccc(OC)c(C(=O)NC2CCCc3c2cnn3-c2cc(C)cc(C)c2)c1 (stereo unspecified) | 57.4%
38 | O=C1C=C(c2cccc(Cl)c2O)C[C@@H](c2ccc(F)cc2)C1 | -58.3% (active)
39 | CCCCCOc1ccc(/C=C/C(=O)NCCc2nc3ccccc3[nH]2)cc1OC | 53.6%
40 | Oc1ccccc1/C=N/n1c(-c2cccs2)n[nH]c1=S | -79.6% (active)
41 | O=C(CN1CCN(Cc2ccccc2)CC1)NC(c1ccccc1)c1ccccc1 | -9.3%
42 | CC(=O)NC(c1ccccc1)c1nc(-c2cccc(C(C)C)c2)cs1 (stereo unspecified) | 20.2%
43 | CC1(C)CCSC(/C=C/c2ccccc2)=N1 | -74.9% (active)
44 | Cc1nonc1C(=O)N/N=C/c1ccc(O)cc1 | 20.2%
45 | CC1=C(C(=O)N2CCOCC2)CC(CC(=O)NCc2cccc3ccccc23)C(=O)N1CCC1=CCCCC1 (stereo unspecified) | -26.6%
46 | CCN1C(=O)/C(=C\N2CCN(c3cccc(Cl)c3)CC2)SC1=S | -22.6%
